Potency data for 9 compounds are collected here from PubChem BioAssay (Tox21).

Test [1] has as its target Aryl hydrocarbon receptor (Homo sapiens) (UniProt P35869). Put plainly: qHTS assay to identify small molecule that activate the aryl hydrocarbon receptor (AhR) signaling pathway (AID 743085). Also: nearly all actives have a fitted effect of over 15% in size. Also: potency is read from the fitted curve at half-maximal effect.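 As to activation: HG2L7.5c1 human HepG2 liver cells with stably integrated DRE-driven firefly reporter; series mostly up to about 70 µM.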 The essentials: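 HepG2 cells (HG2L7.5c1) stably carrying a firefly luciferase reporter driven by 20 dioxin responsive elements were exposed to compound for 24 h at 37C after a 5 h settling period; luminescence rise (ONE-Glo) indicated activation.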
A general note: In qHTS, concentration-response curves come from the screen itself.

Test [2] is described as follows: qHTS assay to identify small molecule that activate the aryl hydrocarbon receptor (AhR) signaling pathway - cell viability counter screen (AID 743086). Also: nearly all actives have a fitted effect of over 45% in size. Also: potency is read from the fitted curve at half-maximal effect. A digest of the protocol:
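Cytotoxicity counter screen: CellTiter-Fluor signal (30 min, 37 C) in 4000 HepG2 cells/well carrying the DRE-luciferase reporter, following 24 h compound exposure at 37 C.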

Test [3] is described as follows: qHTS assay to identify small molecule antagonists of the peroxisome proliferator-activated receptor gamma (PPARg) signaling pathway - cell viability counter screen (AID 743194). Also: nearly all actives have a fitted effect of over 55% in size. Also: potency is read from the fitted curve at half-maximal effect. The essentials:
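Viability was measured as CellTiter-Glo luminescence in GeneBLAzer PPARg UAS-bla HEK293H cells. These cells had been exposed 17 h at 37 C to compounds together with rosiglitazone at 50 nM final, with the beta-lactamase readout taken in the same wells.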

Test [4] is described as follows: qHTS assay for small molecule agonists of the antioxidant response element (ARE) signaling pathway - cell viability counter screen (AID 743203; calls by dose curve; also: nearly all actives have a fitted effect of over 55% in size). A digest of the protocol:
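Following 16 hrs of compound treatment at 37C, HepG2 cells with an ARE-controlled beta-lactamase gene were lysed with CellTiter-Glo. Luminescence was read after 30 min at room temperature.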

Test [5] is described as follows: qHTS assay to identify small molecule agonists of the peroxisome proliferator-activated receptor delta (PPARd) signaling pathway - cell viability counter screen (AID 743211). Also: nearly all actives have a fitted effect of over 55% in size. Also: potency is read from the fitted curve at half-maximal effect. A digest of the protocol: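 PPARd-bla HEK293H cells (UAS-beta-lactamase reporter) were treated with compounds for 17 h at 37 C. Viability was then read in the same wells by CellTiter-Glo luminescence after 30 min at room temperature.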

The target of test [6] is Peroxisome proliferator-activated receptor delta (Homo sapiens) (UniProt Q03181). Put plainly: qHTS assay to identify small molecule agonists of the peroxisome proliferator-activated receptor delta (PPARd) signaling pathway (AID 743212; calls by dose curve). A digest of the protocol:
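HEK293H PPARd-bla cells; 5 h preincubation 37 C/5% CO2; compound (DMSO) 37 C; LiveBLAzer B/G FRET substrate 2 h RT; fluorescence intensity.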

Test [7] is described as follows: qHTS assay to identify small molecule antagonists of the peroxisome proliferator-activated receptor delta (PPARd) signaling pathway - cell viability counter screen (AID 743213). Also: nearly all actives have a fitted effect of over 50% in size. A digest of the protocol:
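Agonist-stimulated (L165041, 300 nM final) HEK293H PPARd UAS-bla cells are exposed to compounds for 17 h at 37 C, and ATP-based luminescence (CellTiter-Glo) from the same wells reports cytotoxicity.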

Test [8] concerns the target Peroxisome proliferator-activated receptor delta (Homo sapiens) (UniProt Q03181). Put plainly: qHTS assay to identify small molecule antagonists of the peroxisome proliferator-activated receptor delta (PPARd) signaling pathway (AID 743215; active = well fitted inhibition curve with a large enough effect in the signal ratio in the repeat runs, not every such curve was filed as active; the % refers to the signal ratio; also: series mostly up to about 62 µM). The essentials: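 HEK293H UAS-bla, PPARd; agonist L165041 300 nM final with cpd in DMSO; 37 C 17 h; FRET substrate, RT 2 h; fluorescence intensity.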

The nature of test [9]: qHTS assay to identify small molecule agonists of the farnesoid-X-receptor (FXR) signaling pathway - cell viability counter screen (AID 743218). Also: nearly all actives have a fitted effect of over 45% in size. A digest of the protocol: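 Parallel cytotoxicity test: compound-treated (16 h, 37 C) HEK 293T FXR-bla reporter cells were lysed with CellTiter-Glo and luminescence recorded.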
The nature of test [10]: qHTS assay to identify small molecule antagonists of the farnesoid-X-receptor (FXR) signaling pathway - cell viability counter screen (AID 743221; active = well fitted cell-killing curve with a large enough effect in the repeat runs, not every such curve was filed as active; also: nearly all actives have a fitted effect of over 50% in size). A digest of the protocol: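 FXR-UAS-bla HEK 293T cells were treated with test compounds plus chenodeoxycholic acid (50 uM final) for 16 h at 37 C. Cell viability in the same wells was then read as CellTiter-Glo luminescence after 30 min at room temperature.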

The target of test [11] is Vitamin D3 receptor (Homo sapiens) (UniProt P11473). Put plainly: qHTS assay to identify small molecule agonists of the vitamin D receptor (VDR) signaling pathway (AID 743222; calls by dose curve). A digest of the protocol: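 In VDR-bla cells, compound-induced beta-lactamase expression is quantified by FRET substrate fluorescence. Treatment lasts 16 h at 37C; substrate develops 2 h at room temperature.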

Test [12] is described as follows: qHTS assay to identify small molecule agonists of the vitamin D receptor (VDR) signaling pathway - cell viability counter screen (AID 743224). Also: series mostly up to about 63 µM; nearly all actives have a fitted effect of over 50% in size. The essentials:
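Plated VDR-bla cells (4 h, 37C) received compound, incubated 16 h, then LiveBLAzer substrate 2 h RT; CellTiter-Glo added afterwards, luminescence read at 30 min.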

The nature of test [13]: qHTS assay for small molecule activators of the heat shock response signaling pathway - cell viability counter screen (AID 743209). Also: nearly all actives have a fitted effect of over 50% in size. A digest of the protocol: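 Readout: CellTiter-Glo luminescence, 30 min at room temperature. System: HSE-bla HeLa cells, 1500/well, plated overnight. Treatment: compounds in DMSO, 5 h at 37 C.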
The target of test [14] is Vitamin D3 receptor (Homo sapiens) (UniProt P11473). Put plainly: qHTS assay to identify small molecule antagonists of the vitamin D receptor (VDR) signaling pathway (AID 743223; active = well fitted inhibition curve with a large enough effect in the signal ratio in the repeat runs, not every such curve was filed as active; the % refers to the signal ratio). The essentials:
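VDR-bla cells were plated, incubated 4 h at 37C, then given compound and 1alpha,25-dihydroxyvitamin D3 (3 nM final). After 16 h at 37C, LiveBLAzer B/G FRET substrate was added for 2 h at room temperature and fluorescence read.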

Test [15] is described as follows: qHTS assay for small molecule activators of the heat shock response signaling pathway (AID 743210; active = well fitted activation curve with a large enough effect in the signal ratio in the repeat runs, with a control signal flat, not every such curve was filed as active; the % refers to the signal ratio;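 also: HeLa cells with beta-lactamase reporter driven by heat shock elements; series mostly up to about 63 µM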). A digest of the protocol: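 HeLa HSE-bla cells, overnight plating; cpd in DMSO 5 h, 37 C; LiveBLAzer B/G FRET substrate 2.5 h RT; fluorescence intensity read.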
The target in test [16] is Bile acid receptor (Homo sapiens) (UniProt Q96RI1). Put plainly: qHTS assay to identify small molecule antagonists of the farnesoid-X-receptor (FXR) signaling pathway (AID 743217; active = well fitted inhibition curve with a large enough effect in the signal ratio in the repeat runs, not every such curve was filed as active; the % refers to the signal ratio). The essentials: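 GeneBLAzer FXR-UAS-bla HEK 293T, CDCA-stimulated (50 uM final). Compound treatment 16 h, 37 °C. Detection: beta-lactamase cleavage of B/G FRET substrate, fluorescence.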
For test [17] the target is unchanged. Put plainly: qHTS assay to identify small molecule agonists of the farnesoid-X-receptor (FXR) signaling pathway (AID 743220; active = well fitted activation curve with a large enough effect in the signal ratio in the repeat runs, not every such curve was filed as active; the % refers to the signal ratio). The essentials:
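Beta-lactamase reporter under UAS control in GeneBLAzer FXR HEK 293T cells (5000/well) measured with LiveBLAzer FRET substrate after 2 h at room temperature. Compound exposure lasted 16 h at 37C.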

Where “and” joins values, the source holds several entries; their conditions need not be identical. Identical values can stand only once. Records with an inconclusive call do not appear. More than one record can exist for a structure, and the calls need not agree. Calls of active or inactive are those of the source. Unless noted, calls follow the shape of the dose curve; as a rule, active = well fitted curve in the direction sought with a large enough effect in the repeat runs; inconclusive = weak or mixed curves; inactive = no such curve, though single readings can be large; an effect the other way counts as inactive or inconclusive.

Sequence of Aryl hydrocarbon receptor (Homo sapiens) (P35869 whole entry, looked up): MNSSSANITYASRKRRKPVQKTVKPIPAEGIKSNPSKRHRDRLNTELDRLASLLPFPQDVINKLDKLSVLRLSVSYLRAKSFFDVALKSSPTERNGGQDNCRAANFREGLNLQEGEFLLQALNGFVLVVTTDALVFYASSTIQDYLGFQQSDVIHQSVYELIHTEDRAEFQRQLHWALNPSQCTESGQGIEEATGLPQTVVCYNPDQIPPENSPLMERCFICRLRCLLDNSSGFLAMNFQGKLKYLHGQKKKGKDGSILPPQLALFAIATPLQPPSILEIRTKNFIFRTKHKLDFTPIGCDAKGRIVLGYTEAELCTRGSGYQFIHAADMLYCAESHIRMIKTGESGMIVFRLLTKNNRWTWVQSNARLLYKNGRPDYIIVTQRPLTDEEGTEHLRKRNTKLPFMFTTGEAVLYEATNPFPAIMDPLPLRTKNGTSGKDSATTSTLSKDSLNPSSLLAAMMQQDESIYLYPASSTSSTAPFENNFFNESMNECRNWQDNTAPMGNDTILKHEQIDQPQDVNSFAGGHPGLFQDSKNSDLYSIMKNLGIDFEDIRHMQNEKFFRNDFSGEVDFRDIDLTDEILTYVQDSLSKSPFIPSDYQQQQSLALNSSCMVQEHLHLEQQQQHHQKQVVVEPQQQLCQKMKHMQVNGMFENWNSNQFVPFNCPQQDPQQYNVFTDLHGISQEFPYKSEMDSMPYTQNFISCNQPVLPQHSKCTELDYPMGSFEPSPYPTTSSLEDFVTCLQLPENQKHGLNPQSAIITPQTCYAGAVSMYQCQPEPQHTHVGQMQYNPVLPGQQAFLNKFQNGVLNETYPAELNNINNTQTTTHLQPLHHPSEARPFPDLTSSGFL
Sequence of Peroxisome proliferator-activated receptor delta (Homo sapiens) (Q03181 whole entry, looked up): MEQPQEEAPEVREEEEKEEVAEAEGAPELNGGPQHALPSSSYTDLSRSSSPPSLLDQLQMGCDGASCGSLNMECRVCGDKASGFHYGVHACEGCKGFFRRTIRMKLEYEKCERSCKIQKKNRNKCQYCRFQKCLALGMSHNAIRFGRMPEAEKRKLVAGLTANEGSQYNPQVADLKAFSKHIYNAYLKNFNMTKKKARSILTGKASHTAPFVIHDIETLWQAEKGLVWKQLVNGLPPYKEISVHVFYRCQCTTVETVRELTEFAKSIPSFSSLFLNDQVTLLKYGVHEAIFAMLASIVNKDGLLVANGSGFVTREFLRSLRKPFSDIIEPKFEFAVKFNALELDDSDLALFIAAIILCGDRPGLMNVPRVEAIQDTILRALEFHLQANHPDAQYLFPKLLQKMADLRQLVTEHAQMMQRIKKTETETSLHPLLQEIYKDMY
Sequence of Bile acid receptor (Homo sapiens) (Q96RI1 whole entry, looked up): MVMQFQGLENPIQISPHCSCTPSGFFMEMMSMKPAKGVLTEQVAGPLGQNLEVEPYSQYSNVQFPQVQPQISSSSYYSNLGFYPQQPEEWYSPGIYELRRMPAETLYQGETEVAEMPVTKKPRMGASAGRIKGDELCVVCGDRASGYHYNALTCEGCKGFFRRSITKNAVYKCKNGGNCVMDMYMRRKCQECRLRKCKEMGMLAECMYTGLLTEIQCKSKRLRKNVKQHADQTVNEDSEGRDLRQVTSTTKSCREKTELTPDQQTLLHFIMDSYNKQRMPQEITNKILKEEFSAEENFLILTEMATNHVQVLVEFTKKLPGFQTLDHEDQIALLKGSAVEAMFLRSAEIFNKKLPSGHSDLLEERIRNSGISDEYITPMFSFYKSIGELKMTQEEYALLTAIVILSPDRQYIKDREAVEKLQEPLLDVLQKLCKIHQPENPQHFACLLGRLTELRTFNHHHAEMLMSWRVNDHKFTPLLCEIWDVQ
Sequence of Vitamin D3 receptor (Homo sapiens) (P11473 whole entry, looked up): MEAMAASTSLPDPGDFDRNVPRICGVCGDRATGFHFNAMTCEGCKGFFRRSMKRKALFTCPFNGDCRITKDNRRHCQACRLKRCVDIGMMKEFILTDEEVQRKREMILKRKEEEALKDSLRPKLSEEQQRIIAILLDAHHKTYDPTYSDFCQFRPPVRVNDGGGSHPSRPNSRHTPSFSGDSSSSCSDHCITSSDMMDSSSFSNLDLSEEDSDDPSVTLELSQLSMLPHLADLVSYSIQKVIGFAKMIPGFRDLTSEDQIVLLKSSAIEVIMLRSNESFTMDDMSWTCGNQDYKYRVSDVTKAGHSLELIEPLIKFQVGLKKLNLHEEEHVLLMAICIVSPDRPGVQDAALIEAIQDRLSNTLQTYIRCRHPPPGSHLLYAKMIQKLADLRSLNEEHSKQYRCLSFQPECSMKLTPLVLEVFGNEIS

Consider `COC(=O)CS`, for which the Potency entry in [1], in test [2], in [3], in test [4], in test [5] and in [6] was “inactive” throughout. The Potency entry in test [7], in test [8], in test [9], in test [10], in [11] and in test [12] was “inactive” throughout.

Regarding `CC(C)C(O)(c1ccc(OC(F)(F)F)cc1)c1cncnc1` (stereo not drawn), the Potency entry in test [1], in [2], in test [3], in test [4], in [13] and in test [5] was “inactive” in each case. For the same compound, the Potency result in test [9], in test [10], in [11], in [14] and in test [12] was “inactive” in each case.

As for `CCOC(=O)c1ccccc1C(=C1C=C(Br)C(=O)C(Br)=C1)c1cc(Br)c(O)c(Br)c1`, the Potency entry in [1], in test [2], in test [4], in [5], in test [7] and in test [11] was “inactive” throughout. Besides, in test [12], the Potency result is “inactive”.

With `Oc1cccc(Nc2ccccc2)c1`, the Potency entry in [1], in [2], in test [3], in test [4], in [13] and in [15] was “inactive” in each case. In addition, the Potency entry in [5], in test [6], in test [7], in test [8], in [16] and in test [9] was “inactive” in each case. The Potency result in [17], in test [10] and in test [12] was “inactive” in each case.

Consider `CC(C)c1nc(CN(C)C(=O)N[C@H](C(=O)N[C@@H](Cc2ccccc2)C[C@H](O)[C@H](Cc2ccccc2)NC(=O)OCc2cncs2)C(C)C)cs1`, for which the Potency entry in test [1], in [3], in test [4], in [13], in test [15] and in test [8] was “inactive” each time. Besides, the Potency result in test [17] and in [12] was “inactive” in each case. The Potency entry in [2] is “inactive and 13.3 µM (active)”; in [5], 29.8 µM (active).

Consider `Clc1cc(Cl)nc(Cl)n1`, for which the Potency result in [1], in test [2], in test [15], in [5], in [6] and in [7] was “inactive” in each case. The Potency result in test [8], in test [16], in [9], in test [17], in test [10] and in test [11] was “inactive” each time. Also, the Potency result in test [14] and in test [12] was “inactive” each time. The Potency in [3] is 49.6 µM (active).

Consider `Cc1cc(O)ccc1O`, for which the Potency in test [1] was 61.8 µM (active). Besides, the Potency entry in test [2], in [3], in test [4], in [13], in test [15] and in test [5] was “inactive” each time. The Potency result in [6], in [7], in test [8], in test [16], in test [17] and in test [10] was “inactive” throughout. The Potency result in [11], in test [14] and in [12] was “inactive” each time.

In the case of `CC1(C)[C@H](C(=O)O)N2C(=O)C[C@H]2S1(=O)=O`, the Potency entry in test [1], in test [2], in [3], in test [4], in test [13] and in test [15] was “inactive” throughout. In addition, the Potency entry in test [5], in [7], in [9], in [17], in [10] and in test [11] was “inactive” throughout. Further, in test [12], the Potency result is “inactive”.

For the compound `C=CCc1ccccc1OCC(O)CNC(C)C` (stereo not drawn), the Potency entry in test [1], in test [2], in [3], in [4], in test [15] and in [5] was “inactive” throughout. The Potency entry in test [6], in test [7], in test [8], in [9], in test [10] and in [11] was “inactive” in each case. The Potency result in test [14] and in [12] was “inactive” in each case.
